Bioassay records from PubChem.
The list is not random: actives were taken first. Their share in the collection is about 3.9%.
CCHFV vOTU inh – CCHFV vOTU protease inhibition. Pep-AMC fluorescence. inhibition, % at 11.5 µM. hit rate 0.55% among 370,000. AID 651958; in the data active = inhibition above about 30%; also: 0% = vehicle wells with enzyme and 100% = no enzyme wells
BoNT-A LC inh2 – inhibitors of Botulinum neurotoxin A light chain protease; inhibition, % at 10 µM; multiplex microsphere protease substrate cleavage, flow cytometry; hit rate 0.17% among 360,000; also: plate controls were buffer without enzyme for full effect and enzyme alone for no effect
3CLpro inhibitor – SARS-CoV 3CLpro protease inhibition; P0C6X7; AID 1706; inhibition, % at 6 µM; recombinant SARS-CoV 3CLpro, quenched FRET peptide cleavage; hit rate 0.14% among 290,000; in the data active = inhibition above about 12%
BoNT F protease – inhibitors of Botulinum neurotoxin F light chain protease | Multiplex microsphere protease cleavage assay, flow cytometry | inhibition, % at 10 µM | AID 588497 | hit rate 0.22% among 360,000; in the data active = inhibition above about 35%, passing the limit was not always enough; inconclusive = no clear call, values can overlap the other calls; also: plate controls were buffer without enzyme for full effect and enzyme alone for no effect
Autofluor counter – counter-screen for toxin protease inhibitors: compound fluorescence | compound autofluorescence counterscreen, microsphere flow cytometry; hits give high values | fluorescence intensity (no concentration beside the values) | hit rate 3.1% among 360,000 | AID 624483; in the data active = fluorescence intensity above about 16000; inconclusive = no clear call, values can overlap the other calls
Anthrax LF prot – inhibitors of Bacillus anthracis lethal factor protease | P15917 | multiplex microsphere protease cleavage assay, LF | inhibition, % at 10 µM | hit rate 0.12% among 360,000; also: plate controls were buffer without enzyme for full effect and enzyme alone for no effect
Target sequence (P15917 whole entry, looked up): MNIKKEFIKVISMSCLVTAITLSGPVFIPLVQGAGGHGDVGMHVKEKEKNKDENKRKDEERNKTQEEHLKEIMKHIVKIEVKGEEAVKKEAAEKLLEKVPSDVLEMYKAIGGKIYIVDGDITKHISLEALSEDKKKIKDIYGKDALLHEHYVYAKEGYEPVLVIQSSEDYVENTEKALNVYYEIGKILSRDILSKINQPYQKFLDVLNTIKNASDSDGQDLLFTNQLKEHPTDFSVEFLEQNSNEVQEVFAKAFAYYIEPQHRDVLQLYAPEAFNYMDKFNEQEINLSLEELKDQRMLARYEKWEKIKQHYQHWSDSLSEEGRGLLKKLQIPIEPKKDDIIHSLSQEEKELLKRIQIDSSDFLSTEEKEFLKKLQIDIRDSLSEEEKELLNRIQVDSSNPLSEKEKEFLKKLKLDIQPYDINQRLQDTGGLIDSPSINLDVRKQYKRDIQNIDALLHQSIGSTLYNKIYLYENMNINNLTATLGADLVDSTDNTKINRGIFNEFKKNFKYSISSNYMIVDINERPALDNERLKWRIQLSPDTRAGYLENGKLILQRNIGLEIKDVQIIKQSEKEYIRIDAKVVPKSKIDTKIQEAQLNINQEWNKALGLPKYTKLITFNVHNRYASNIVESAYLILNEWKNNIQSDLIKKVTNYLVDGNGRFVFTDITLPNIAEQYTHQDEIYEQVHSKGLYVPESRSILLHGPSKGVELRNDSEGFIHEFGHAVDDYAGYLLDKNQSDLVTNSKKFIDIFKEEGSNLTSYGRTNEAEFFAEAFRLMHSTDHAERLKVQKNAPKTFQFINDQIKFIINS
* = called active by the depositor; ? = inconclusive; · = no result given. Rule as the data show it, unless noted: active = inhibition above about 30%; inconclusive = no clear call, values can overlap the other calls; inactive = below that.

SMILES | CCHFV vOTU inh | BoNT-A LC inh2 | 3CLpro inhibitor | BoNT F protease | Autofluor counter | Anthrax LF prot
O=C(NCc1nc2ccccc2[nH]1)c1cccc(S(=O)(=O)N2CCCC2)c1 | -16 | 0 | 1 | 25 | 4484 | 1
O=C(c1ccc(NS(=O)(=O)c2ccc(F)cc2)cc1)N1CCOCC1 | 33* | 2 | · | 8 | 5095 | -1
COc1ccc(CCn2c(SCC(=O)Nc3cc(C)on3)nc3ccsc3c2=O)cc1OC | 5 | 3 | -1 | 5 | 19488* | -11
CCN(CC)S(=O)(=O)c1cccc(C(=O)Nc2cc(C)cc(C)c2)c1 | -3 | 1 | 4 | 17 | 3498 | 0
COc1cccc(CC2(CO)CCCN(Cc3c(C)cc(C)cc3-n3cccn3)C2)c1 (stereo not drawn) | 10 | 0 | -1 | 8 | 6555 | 2
O=C(c1cccc(Cl)c1Cl)N1CCN(c2ccccn2)CC1 | 0 | ? | -1 | -1 | 16331* | -2
CCOC(=O)c1c(NC(=O)CN2CCOCC2)sc(C(=O)NC)c1C | 2 | -1 | 1 | -3 | 22110* | 0
Cc1nc2nc(-c3ccc(Cl)cc3)[nH]n2c(=O)c1Cc1ccccc1 | 0 | 0 | 1 | 6 | 2407 | 4
CCc1ccc(OCC(=O)Nc2cc(S(=O)(=O)CC)ccc2O)cc1 | -13 | 4 | 2 | 4 | 17897* | 0
CCCN(CCC)CCNC(=O)c1cn(C)c(=O)c2c1c1ccccc1n2C | -31 | -6 | 3 | ? | 4070 | 2
COc1ccc(CNC(=O)C2Cc3cc(S(=O)(=O)N4CCCC4)ccc3N2C(C)=O)c(OC)c1 (stereo not drawn) | 12 | 1 | -3 | -1 | 5920 | 0
O=[N+]([O-])c1ccccc1/C=C/C=Nn1c(-c2ccc(F)cc2)n[nH]c1=S | 13 | · | · | · | · | ·
COc1ccc(OC)c2c(C)cc(N3CCCN(C)CC3)nc12 | -23 | -5 | -2 | -7 | 21960* | -1
Cc1ccc(OCCCC(=O)ON=C(N)c2ccccc2C)cc1 | 0 | 0 | · | -3 | 5341 | 0
COCCN(C(=O)COC(=O)c1nc(Cl)ccc1Cl)c1c(N)n(Cc2ccccc2)c(=O)[nH]c1=O | -9 | 3 | · | 46* | 4829 | -2
CCc1ccc(-c2nc(CN3CCC(C(=O)NCc4ccc(F)cc4)CC3)c(C)o2)cc1 | 0 | ? | 0 | -8 | 24227* | -3
O=C(Nc1ccccc1)n1ccc2ccc(-c3ccc4cc[nH]c4c3)cc21 | 14 | · | · | · | · | ·
COc1cccc(CNc2ccc(N3CCC(C)CC3)cc2)c1OC | 17 | 3 | 2 | -5 | 19533* | -4
COc1ccc(Cl)cc1NC(=O)CCNS(=O)(=O)c1cccc2nonc12 | 2 | -2 | -2 | -5 | 5454 | 2
COc1ccc(CN2CCN(CC(=O)Nc3ccccc3C(=O)NC3CC3)CC2)cc1F | -6 | -68 | · | ? | 19106* | -16
Cn1c(N)c(C(=O)COC(=O)CC(NC(=O)c2ccccc2Cl)c2ccccc2)c(=O)n(C)c1=O (stereo not drawn) | 5 | 2 | 3 | 7 | 4618 | 0
CCCCCCC(C)OC(=O)c1ccccc1C(=O)O (stereo not drawn) | -2 | 1 | 3 | 35* | 3516 | 12
COc1ccccc1NC(=O)Nc1ccc(Br)cn1 | 3 | 0 | -1 | -2 | 2341 | -2
COc1ccc(NC(=O)CC(Cc2ccccc2)C(=O)O)cc1 (stereo not drawn) | 2 | 0 | 0 | 0 | 22709* | -3
CCOC(=O)c1sc(N)c(C#N)c1COC(=O)CNC(=O)c1cc(OC)c(OC)c(OC)c1 | 5 | 0 | 1 | -5 | 16372* | -5
SMILES | CCHFV vOTU inh | BoNT-A LC inh2 | 3CLpro inhibitor | BoNT F protease | Autofluor counter | Anthrax LF prot
COc1ccccc1C(=O)NC(=S)Nc1cccc2cc(O)ccc12 | 15 | 0 | 2 | -8 | 4169 | -1
c1ccc(Cn2ccc3ccc(-c4ccc5ccn(Cc6cccc(Oc7ccccc7)c6)c5c4)cc32)cc1 | 19 | · | · | · | · | ·
COc1ccc(-c2noc(CN(C)C(=O)c3ccoc3C)n2)cc1OC | 10 | 1 | -4 | 1 | 4350 | 0
O=S(=O)(c1cc(Cl)ccc1Br)N1CCCCC1 | -1 | 4 | 4 | 4 | 21533* | -6
C=CCNC(=O)c1ccc(-c2nc(-c3ccc(Cl)c(Cl)c3)cs2)cc1 | -9 | ? | -1 | -3 | 22537* | -4
O/N=C/c1ccc2ccccc2n1 | -10 | -2 | 8 | 41* | 3713 | -10
O=C1N(Cc2cccc(Cl)c2)C[C@@H]2C[C@@H](c3cccc4ncccc34)N3CCC[C@@]123 | -2 | -1 | 0 | -6 | 4913 | -2
CCOC(=O)c1c(NC(=O)COC(=O)c2cnc(C)cn2)sc(C(=O)N(C)C)c1C | 2 | -80 | · | -106 | 16695* | -11
C#CCONC(=O)c1cc(OCC(F)(F)F)ccc1OCC(F)(F)F | 9 | 0 | 2 | -3 | 22449* | -7
CCN1CCc2c(sc(NC(=O)c3ccc4ccccc4c3)c2C(N)=O)C1 | 4 | -3 | -11 | -2 | 6523 | -5
CCn1c(CNC(=O)c2ccccc2F)nnc1SCC(=O)NC1CCCCC1 | -2 | 0 | -4 | -3 | 2241 | -2
O=C(CN1CCN(c2nc(-c3ccc(F)cc3)cs2)CC1)Nc1ccc2c(c1)OCO2 | 14 | -2 | 1 | -6 | 16899* | -5
CCOC(=O)c1cc(C(=O)c2ccccc2O)cn2c(=O)c3c(C)c(C)sc3nc12 | · | · | 0 | · | · | ·
CCN(CC)C(c1ccc(C)cc1)c1nnnn1C1CCCCC1 (stereo not drawn) | 7 | 0 | -3 | 3 | 10419 | -7
CCC(=O)Nc1ccccc1C(=O)OCc1ccc(C(=O)c2ccccc2)cc1 | -4 | 8 | -3 | 9 | 20219* | -13
CCOc1ccc(N2CC(=O)N(c3ccc(OCC)cc3)CC2=O)cc1 | 1 | 1 | 2 | 2 | 22131* | -1
O=C(NNc1c(F)c(F)cc(F)c1F)C1CCN(S(=O)(=O)c2ccccc2F)CC1 | 1 | 0 | · | 6 | 3844 | -6
Cc1sc(NC(=O)c2ccc(Cl)s2)c(C(N)=O)c1C | 17 | 0 | 0 | -2 | 16138* | -10
O=C(c1ccccc1F)N1CCN(c2ccccc2)CC1 | -9 | 2 | 1 | 1 | 19300* | 3
Cc1ccc(NC(=O)N/C=C/c2ccco2)cc1 | 15 | 1 | 3 | 4 | 22171* | -1
O=[N+]([O-])c1ccc(COc2cccc(CNc3ccc(F)cc3)c2)cc1 | -8 | -2 | 4 | -18 | 2404 | -3
COC(=O)N(C)C[C@H]1OCc2cn(nn2)CCCC(=O)N([C@H](C)CO)C[C@@H]1C | 8 | · | · | · | · | ·
c1csc(-c2nnc3ccccn23)c1 | -1 | ? | 0 | 9 | 18537* | -4
CCOC(CCNC(=O)c1cn(C)c(=O)c2c1c1ccccc1n2C)OCC | 2 | 7 | -4 | 89* | 5221 | 69*
COc1ccc(C)cc1NC(=O)COC(C)=O | 4 | 0 | 4 | -2 | 16638* | -2
CC1(C)Cc2c(C#N)c(NCc3ccco3)nc(-c3ccco3)c2CO1 | -1 | 0 | 3 | -11 | 2161 | -4
O=S(=O)(c1ccc(F)c(F)c1)N1CCN(Cc2ccc3c(c2)OCO3)CC1 | 5 | 0 | 4 | -3 | 3597 | -3
CCc1noc(C)c1C(=O)OCC(=O)N(C)c1c(N)n(Cc2ccccc2)c(=O)[nH]c1=O | 1 | 3 | · | ? | 5750 | -2
Cc1cccc(S(=O)(=O)NC(=O)C2(C)CCN2C(=O)C/C=C/c2ccccc2)c1 (stereo not drawn) | 0 | 0 | · | 1 | 3794 | 1
